HT1080 IDH1KD tx: qHTS for induction of synthetic lethality in tumor cells producing 2HG: qHTS for the HT-1080-IDH1KD cell line; HT-1080 IDH1 knockdown viability, ATP luminescence, 48 h; Potency, µM (doses to about 46.1 µM), for inactives: top-dose activity, negative = toxicity, usual class: cytotoxic; 2% of 360,000 active; AID 686971, 2013;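 note: potency is the fitted concentration of half-maximal effect; 0% = DMSO wells and -100% = cell-free medium wells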
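Using the IDH1-knockdown HT-1080 line run in the same batch and compound series as the NT line, viability after 48 h at 37 °C was determined by CellTiter-Glo luminescence and expressed as % activity.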
HT1080-NT tox: qHTS for induction of synthetic lethality in tumor cells producing 2HG: qHTS for the HT-1080-NT fibrosarcoma cell line; 1.6% of 360,000 active; Potency, µM (highest dose often 46.1 µM), inactives show top-dose activity, negative = less viability, usual class: cytotoxic; AID 686970, 2013; HT-1080-NT fibrosarcoma viability, CellTiter-Glo ATP luminescence, 48 h;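 note: NT is the 2HG producing partner of a matched IDH1 knockdown line; potency is the fitted concentration of half-maximal effect; 0% = DMSO-treated cells and -100% = media-only wells without cells; nearly all actives have a fitted effect of over 55% in size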
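Fibrosarcoma NT cells, 750 per well in 5% FBS RPMI, were exposed to compound for 48 hours. Viability: CellTiter-Glo luminescence.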
DT40 TDP1 CPT: qHTS for Inhibitors of human tyrosyl-DNA phosphodiesterase 1 (TDP1): qHTS in cells in presence of CPT; chicken DT40 Tdp1-/-;hTDP1 cells + 20 nM CPT, ATP luminescence, 48 h; Potency, µM (series often up to 46.2 µM), for inactives: at the top dose activity change, negative = growth inhibition, most hits filed as inhibitors; 12% of 420,000 active; note: potency is the fitted concentration of half-maximal effect; nearly all actives have a fitted effect of over 55% in size
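Chicken DT40 Tdp1-/- cells stably complemented with human TDP1 were seeded at 400 cells/well in medium containing 20 nM camptothecin, exposed to pin-transferred compounds, and grown at 37 °C for at least 48 hr. Viability was read as ATP luminescence.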
DT40 TDP1 no CPT: qHTS for Inhibitors of human tyrosyl-DNA phosphodiesterase 1 (TDP1): qHTS in cells in absence of CPT. Potency, µM (series often up to 46.2 µM), inactives show at the top dose activity change, negative = growth inhibition, actives largely listed as inhibitors. 15% of 420,000 active. DT40 Tdp1-/- hTDP1 cells, no CPT, ATP luminescence, 48 h. AID 686978, 2013; note: potency is the fitted concentration of half-maximal effect; nearly all actives have a fitted effect of over 55% in size
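A cellular qHTS used chicken DT40 cells lacking endogenous Tdp1 but carrying stably transfected human TDP1. Compounds were applied without camptothecin, and cell growth kinetics were judged by ATP-dependent luminescence after ≥48 hr.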
IL1B secr inh: qHTS for Inhibitors of Inflammasome Signaling: IL-1-beta AlphaLISA Primary Screen | THP-1 LPS/ATP IL-1B secretion, AlphaLISA, 16 h; hits give low values | activity change, % at 57.5 µM | 4.7% of 360,000 active; in the data active = activity change below about -50%; inconclusive = mostly about -30% to -49%
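THP-1 cells pretreated 1 hr with compounds (up to 57.5 uM final), then stimulated with LPS (250 ng/mL final) plus ATP (1.25 mM final); secreted IL-1B measured by AlphaLISA after 16 hr, decreased signal indicating inhibition.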
Numbers without * were called inactive. Compounds with a hit are over-represented: about 19% of the library has one in this group of screens. Unless noted, calls come from the whole dose curve; as a rule, active = well fitted curve in the direction sought with a large enough effect; inconclusive = small, poorly fitted or top-dose-only effect, or another doubt; inactive = no such curve, though single readings can be large; an effect the other way counts as inactive or inconclusive. Unless noted, % is set by controls: 0 for no effect and ±100 for the full control effect.

How did CCC1(CC)Cc2ccccc2-c2nc(CN(C)C)[nH]c(=O)c21 do in these assays?
HT1080 IDH1KD tx: -15%; HT1080-NT tox: inconclusive; DT40 TDP1 CPT: inconclusive; DT40 TDP1 no CPT: 16µM*; IL1B secr inh: -3

How did CCOC(=O)C(=Cc1cc(=O)c(OC)co1)C(=O)OCC do in these assays?
HT1080 IDH1KD tx: 18µM*; HT1080-NT tox: 12µM*; DT40 TDP1 CPT: 1.3µM*; DT40 TDP1 no CPT: 0.73µM*; IL1B secr inh: -97*

Results for COc1ccc(-c2sc3cc(OC)c(OC)cc3c2C#CCO)cc1 ?
HT1080 IDH1KD tx: inconclusive; HT1080-NT tox: -28%; DT40 TDP1 CPT: 18µM*; DT40 TDP1 no CPT: inconclusive; IL1B secr inh: -23

Results for CCN(CC)C(=O)CSC1=C(C#N)C(c2cccs2)C=C(C)N1 (configuration not stated) ?
HT1080 IDH1KD tx: -2%; HT1080-NT tox: 2%; DT40 TDP1 CPT: inconclusive; DT40 TDP1 no CPT: 23µM*; IL1B secr inh: -13

Results for Cn1c(C=O)c(C#Cc2ccccc2)c2ccccc21 ?
HT1080 IDH1KD tx: -26%; HT1080-NT tox: 5%; DT40 TDP1 CPT: inconclusive; DT40 TDP1 no CPT: 23µM*; IL1B secr inh: 49

What do the screens show for `Cc1nn2c(=O)cc(COC(=O)c3ccc(NC(=O)C4CCCCC4)cc3)nc2s1`?
DT40 TDP1 CPT: inconclusive; DT40 TDP1 no CPT: 9.2µM*

What do the screens show for `COC(=O)N/N=C\c1ccccc1OC/C=C/c1ccccc1`?
HT1080 IDH1KD tx: inconclusive; HT1080-NT tox: inconclusive; DT40 TDP1 CPT: inconclusive; DT40 TDP1 no CPT: inconclusive; IL1B secr inh: -65*

How did O=C1c2[nH]nc(-c3ccccc3O)c2C(c2cccc(O)c2)N1Cc1ccncc1 (configuration not stated) do in these assays?
DT40 TDP1 CPT: -6%; DT40 TDP1 no CPT: -12%

Results for COc1cc(C=NNC(=O)Cn2nc(C)cc2C)ccc1OC(=O)C1CC1 ?
HT1080 IDH1KD tx: 3%; HT1080-NT tox: 1%; DT40 TDP1 CPT: 12%; DT40 TDP1 no CPT: 24%; IL1B secr inh: 15

How did O=C(COc1ccccc1)Nc1cccc2nsnc12 do in these assays?
HT1080 IDH1KD tx: 7%; HT1080-NT tox: 0%; DT40 TDP1 CPT: 8%; DT40 TDP1 no CPT: -28%; IL1B secr inh: 5

Results for CCOC(=O)c1c(NC(=O)C(C)Sc2cccc[n+]2[O-])sc2c1CCN(Cc1ccccc1)C2 (configuration not stated) ?
HT1080 IDH1KD tx: -1%; HT1080-NT tox: -6%; DT40 TDP1 CPT: inconclusive; DT40 TDP1 no CPT: 16µM*; IL1B secr inh: -25

How did Cc1ccc(-c2[nH]ncc2C(=O)c2ccc(Br)cc2)c(O)c1 do in these assays?
HT1080 IDH1KD tx: inconclusive; HT1080-NT tox: inconclusive; DT40 TDP1 CPT: inconclusive; DT40 TDP1 no CPT: inconclusive; IL1B secr inh: -82*

Results for COc1ccc(N2CC(C(=O)NC3=NCCS3)CC2=O)cc1 (configuration not stated) ?
HT1080 IDH1KD tx: 7%; HT1080-NT tox: 10%; DT40 TDP1 CPT: -27%; DT40 TDP1 no CPT: 3%; IL1B secr inh: 3

How did CCCCCCn1c(=O)n2n(c1=O)[C@@H]1CN(S(=O)(=O)c3ccc(C)cc3)C[C@]1(O)[C@@H](OC(=O)NCc1ccc(OC)c(OC)c1)C2 do in these assays?
HT1080 IDH1KD tx: 4%; HT1080-NT tox: -23%; DT40 TDP1 CPT: inconclusive; DT40 TDP1 no CPT: inconclusive; IL1B secr inh: inconclusive

What do the screens show for `CC1CCN2c3cc(Cl)ccc3CC3(C(=O)OC(C)(C)OC3=O)C2C1` (configuration not stated)?
DT40 TDP1 CPT: -3%; DT40 TDP1 no CPT: -28%
